We go through 28 compounds from PubChem BioAssay (EPA / NIEHS).

Inconclusive results are not listed. Activity calls are given as the source filed them. Rule for the calls, unless noted: active = hit-call score of the fitted dose curve at least 0.9, where 1 is the maximum; inconclusive = response in the unintended direction; inactive = score below 0.9.

The target in assay [1] is Glucocorticoid receptor (Homo sapiens) (UniProt P04150). In words: ATG_GR_TRANS: Attagene TRANS-FACTORIAL HepG2 Assay for human Glucocorticoid Receptor (GR) (AID 2282978).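 Note: activators score as hits since higher reporter transcript over DMSO is fitted.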 The following applies: HepG2 Attagene TRANS GR reporter, mRNA transcription. An outline of the steps: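 Fluorescent capillary-electrophoresis quantitation of reporter mRNA is the readout, taken 24 h after dosing human HepG2 cells carrying transiently transfected GAL4-UAS reporter units activated by chimeric NR-GAL4 fusions; activity scored as induction over DMSO.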
Glucocorticoid receptor (Homo sapiens), sequence (P04150 whole entry, looked up, the tested form may be a part): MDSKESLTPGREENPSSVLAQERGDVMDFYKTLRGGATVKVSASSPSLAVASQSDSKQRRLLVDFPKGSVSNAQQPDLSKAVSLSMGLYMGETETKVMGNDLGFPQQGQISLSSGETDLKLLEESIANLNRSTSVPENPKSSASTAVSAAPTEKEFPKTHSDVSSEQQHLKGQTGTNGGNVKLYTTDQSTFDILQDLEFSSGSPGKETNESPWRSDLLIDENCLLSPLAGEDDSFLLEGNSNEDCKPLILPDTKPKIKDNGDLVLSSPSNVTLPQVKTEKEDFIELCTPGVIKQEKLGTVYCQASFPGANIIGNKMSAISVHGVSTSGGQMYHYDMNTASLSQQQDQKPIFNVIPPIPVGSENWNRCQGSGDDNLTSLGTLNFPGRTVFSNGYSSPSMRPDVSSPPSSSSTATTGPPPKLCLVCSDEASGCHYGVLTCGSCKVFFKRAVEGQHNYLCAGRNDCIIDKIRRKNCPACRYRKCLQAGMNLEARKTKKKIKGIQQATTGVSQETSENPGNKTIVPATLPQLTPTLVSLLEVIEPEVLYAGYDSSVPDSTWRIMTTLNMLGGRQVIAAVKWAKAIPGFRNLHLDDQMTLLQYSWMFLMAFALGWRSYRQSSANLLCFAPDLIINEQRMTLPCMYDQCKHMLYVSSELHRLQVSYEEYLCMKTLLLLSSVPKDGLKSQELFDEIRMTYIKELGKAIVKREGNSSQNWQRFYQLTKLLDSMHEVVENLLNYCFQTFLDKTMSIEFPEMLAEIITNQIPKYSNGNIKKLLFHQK

In assay [2] the target is Bile acid receptor (Homo sapiens) (UniProt Q96RI1). In words: ATG_FXR_TRANS: Attagene TRANS-FACTORIAL HepG2 Assay for Farnesoid X Receptor (FXR) (AID 2282979).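 Note: hits raise reporter mRNA above DMSO so AC50 marks FXR activation.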 The following applies: HepG2 Attagene TRANS FXR-GAL4 reporter transcription. An outline of the steps: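 HepG2 cells were transiently transfected with GAL4-UAS reporters driven by chimeric NR-Gal4 proteins and dosed for 24 h. Reporter mRNA was quantified by RT-PCR, fluorescent labelling, HpaI digestion and capillary electrophoresis, with gain of signal scored versus DMSO.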
Bile acid receptor (Homo sapiens), sequence (Q96RI1 whole entry, looked up, the tested form may be a part): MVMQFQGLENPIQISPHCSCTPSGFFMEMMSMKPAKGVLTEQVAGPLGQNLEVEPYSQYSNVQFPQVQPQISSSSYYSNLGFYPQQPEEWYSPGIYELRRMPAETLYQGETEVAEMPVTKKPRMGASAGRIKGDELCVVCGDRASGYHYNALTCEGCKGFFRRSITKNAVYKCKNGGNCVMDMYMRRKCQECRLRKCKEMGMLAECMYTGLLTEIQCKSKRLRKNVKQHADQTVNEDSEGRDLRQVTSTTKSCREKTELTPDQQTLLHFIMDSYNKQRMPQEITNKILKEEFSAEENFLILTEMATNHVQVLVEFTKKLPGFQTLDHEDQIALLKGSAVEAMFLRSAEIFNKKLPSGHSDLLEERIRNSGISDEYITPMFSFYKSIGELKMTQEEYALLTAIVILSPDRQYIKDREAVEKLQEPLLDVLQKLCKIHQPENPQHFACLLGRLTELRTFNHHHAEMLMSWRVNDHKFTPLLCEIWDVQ

For assay [3], the target named is Oxysterols receptor LXR-alpha (Homo sapiens) (UniProt Q13133). Kind of assay: ATG_LXRa_TRANS: Attagene TRANS-FACTORIAL HepG2 Assay for human Liver X Receptor alpha (LXRa) (AID 2282980). The settings on record: HepG2 Attagene TRANS reporter, LXRa transactivation. An outline of the steps: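 HepG2 cells transiently transfected with GAL4-UAS reporter units for chimeric NR-Gal4 proteins, exposed to chemicals for 24 h. Reporter mRNA quantified by RT-PCR and capillary electrophoresis; gain of signal fitted relative to DMSO.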
Oxysterols receptor LXR-alpha (Homo sapiens), sequence (Q13133 whole entry, looked up, the tested form may be a part): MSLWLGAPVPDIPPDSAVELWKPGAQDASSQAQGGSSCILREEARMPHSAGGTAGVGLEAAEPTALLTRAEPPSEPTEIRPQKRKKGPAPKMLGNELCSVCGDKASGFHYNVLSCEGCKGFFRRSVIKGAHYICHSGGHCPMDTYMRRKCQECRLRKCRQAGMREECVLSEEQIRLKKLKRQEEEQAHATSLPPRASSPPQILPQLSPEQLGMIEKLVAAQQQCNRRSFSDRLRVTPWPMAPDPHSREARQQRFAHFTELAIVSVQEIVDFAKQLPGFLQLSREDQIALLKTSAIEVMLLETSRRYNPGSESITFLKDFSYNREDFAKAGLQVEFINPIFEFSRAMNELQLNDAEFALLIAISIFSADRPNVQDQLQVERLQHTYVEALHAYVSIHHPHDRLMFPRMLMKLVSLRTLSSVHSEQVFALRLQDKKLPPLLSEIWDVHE

Assay [4] addresses Oxysterols receptor LXR-beta (Homo sapiens) (UniProt P55055). Kind of assay: ATG_LXRb_TRANS: Attagene TRANS-FACTORIAL HepG2 Assay for human Liver X Receptor beta (LXRb) (AID 2282981). The settings on record: HepG2 Attagene TRANS GAL4-LXRb reporter, mRNA. An outline of the steps:
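After 24 h chemical treatment of transfected HepG2 cells carrying exogenous NR-Gal4 chimeras, reporter mRNA was quantified by fluorescent RT-PCR and capillary electrophoresis; activity taken as increase over DMSO controls.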

The nature of assay [5]: ATG_M_06_TRANS: Attagene TRANS-FACTORIAL HepG2 Assay for M06 Transcription Factor (Internal Marker) (AID 2282983). The settings on record: HepG2 Attagene TRANS M06 internal marker reporter. In short, it runs like this:
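mRNA levels of a reporter transcript, quantified as FAM fluorescence on capillary electrophoresis, served as readout. HepG2 cells expressing exogenous GAL4-chimera reporter constructs were exposed for 24 h. Gain of signal over DMSO was evaluated.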

The target in assay [6] is Nuclear receptor subfamily 4 group A member 2 (Homo sapiens) (UniProt P43354). Kind of assay: ATG_NURR1_TRANS: Attagene TRANS-FACTORIAL HepG2 Assay for human Nuclear Receptor Related Protein 1 (NURR1) (AID 2282985). The following applies: HepG2 Attagene TRANS reporter, mRNA readout. In short, it runs like this: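 Reporter transcript induction, measured by RT-PCR with fluorescent labelling, HpaI digestion and capillary electrophoresis, after 24 hr dosing of human HepG2 cells transiently expressing an exogenous NR-Gal4 fusion with GAL4-UAS-driven reporters; DMSO as baseline.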
Nuclear receptor subfamily 4 group A member 2 (Homo sapiens), sequence (P43354 whole entry, looked up, the tested form may be a part): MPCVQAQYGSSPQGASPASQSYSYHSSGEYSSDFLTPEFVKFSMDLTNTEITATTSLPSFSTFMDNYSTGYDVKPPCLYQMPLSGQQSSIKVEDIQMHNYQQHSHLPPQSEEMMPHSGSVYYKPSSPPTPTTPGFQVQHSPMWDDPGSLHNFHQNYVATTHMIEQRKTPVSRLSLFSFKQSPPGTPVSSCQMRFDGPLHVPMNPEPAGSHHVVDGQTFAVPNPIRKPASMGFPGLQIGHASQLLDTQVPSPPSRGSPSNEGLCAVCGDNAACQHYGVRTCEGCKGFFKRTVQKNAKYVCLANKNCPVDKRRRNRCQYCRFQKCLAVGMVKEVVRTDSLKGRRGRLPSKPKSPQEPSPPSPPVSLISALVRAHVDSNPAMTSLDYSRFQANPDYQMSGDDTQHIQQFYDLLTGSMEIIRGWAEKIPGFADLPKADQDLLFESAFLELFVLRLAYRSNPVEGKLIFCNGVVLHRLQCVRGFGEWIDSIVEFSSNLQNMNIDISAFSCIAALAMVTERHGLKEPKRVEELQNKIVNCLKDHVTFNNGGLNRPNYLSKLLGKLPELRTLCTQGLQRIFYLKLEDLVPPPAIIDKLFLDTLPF

The target in assay [7] is Transcriptional activator Myb (Homo sapiens) (UniProt P10242). In words: ATG_Myb_CIS: Attagene CIS-FACTORIAL HepG2 Assay for human Myeloblastosis (Myb) Proto-Oncogene Transcription Factor (AID 2282986; active = hit-call score of the fitted dose curve at least 0.9, where 1 is the maximum; inactive = score below 0.9). The settings on record: HepG2 Attagene CIS-FACTORIAL Myb reporter transcription; actives raise or lower the signal. In short, it runs like this: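 Reporter transcript levels, quantified by fluorescent RT-PCR and capillary electrophoresis, serve as the read-out. Transfected HepG2 cells carrying cis-promoter reporter units are dosed for 24 hours, and curves are fitted bidirectionally against DMSO controls.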
Transcriptional activator Myb (Homo sapiens), sequence (P10242 whole entry, looked up): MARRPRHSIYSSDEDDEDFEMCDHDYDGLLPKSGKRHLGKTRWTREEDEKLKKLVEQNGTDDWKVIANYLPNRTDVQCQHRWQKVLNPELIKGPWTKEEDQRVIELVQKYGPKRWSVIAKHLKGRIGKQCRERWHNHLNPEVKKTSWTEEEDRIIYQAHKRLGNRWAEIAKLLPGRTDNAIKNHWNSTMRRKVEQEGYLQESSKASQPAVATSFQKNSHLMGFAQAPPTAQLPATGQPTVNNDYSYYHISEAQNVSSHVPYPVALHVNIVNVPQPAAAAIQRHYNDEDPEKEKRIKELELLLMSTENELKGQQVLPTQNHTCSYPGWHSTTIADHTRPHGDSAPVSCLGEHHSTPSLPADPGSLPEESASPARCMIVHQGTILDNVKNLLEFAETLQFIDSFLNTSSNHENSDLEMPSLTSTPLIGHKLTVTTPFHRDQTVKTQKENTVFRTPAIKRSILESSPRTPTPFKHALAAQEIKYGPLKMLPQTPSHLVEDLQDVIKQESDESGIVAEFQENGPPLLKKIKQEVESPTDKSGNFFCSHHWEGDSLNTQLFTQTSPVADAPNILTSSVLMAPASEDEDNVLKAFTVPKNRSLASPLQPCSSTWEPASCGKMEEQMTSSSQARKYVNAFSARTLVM

A short description of assay [8]: ATG_M_32_TRANS: Attagene TRANS-FACTORIAL HepG2 Assay for M32 Transcription Factor (Internal Marker) (AID 2282984). The following applies: HepG2 Attagene TRANS M32 internal marker reporter. In short, it runs like this: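 Internal background reporter in transfected HepG2: after 24 h chemical exposure, RNA reverse-transcribed, reporter cDNA amplified, fluorescently labelled and HpaI-cut, then sized by capillary electrophoresis. Gain of signal fitted against DMSO control.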

In assay [9] the target is Hepatocyte nuclear factor 4-alpha (Homo sapiens) (UniProt P41235). In words: ATG_HNF4a_TRANS: Attagene TRANS-FACTORIAL HepG2 Assay for human Hepatocyte Nuclear Factor 4 alpha (HNF4a) (AID 2282982). The following applies: HepG2 HNF4a transactivation reporter, mRNA readout. In short, it runs like this:
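Activity of an exogenous HNF4a–Gal4 fusion scored as induced GAL4-UAS reporter transcripts after 24 h chemical exposure of transfected human HepG2 cells. Read-out via RT-PCR with 6-FAM labelling and capillary electrophoresis; rise over DMSO baseline.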

Oxysterols receptor LXR-beta (Homo sapiens), sequence (P55055 whole entry, looked up, the tested form may be a part): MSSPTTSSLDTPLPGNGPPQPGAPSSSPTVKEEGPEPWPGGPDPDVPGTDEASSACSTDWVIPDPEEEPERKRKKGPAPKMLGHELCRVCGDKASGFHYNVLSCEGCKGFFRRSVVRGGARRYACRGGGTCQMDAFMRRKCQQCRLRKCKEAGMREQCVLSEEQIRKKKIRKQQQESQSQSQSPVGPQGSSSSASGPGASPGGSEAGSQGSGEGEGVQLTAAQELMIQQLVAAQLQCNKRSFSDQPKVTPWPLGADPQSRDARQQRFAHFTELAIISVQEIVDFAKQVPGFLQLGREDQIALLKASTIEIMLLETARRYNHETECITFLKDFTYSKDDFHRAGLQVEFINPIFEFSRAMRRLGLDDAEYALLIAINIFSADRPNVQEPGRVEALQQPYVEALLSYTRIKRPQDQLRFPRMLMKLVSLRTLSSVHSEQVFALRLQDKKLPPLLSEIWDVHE
Hepatocyte nuclear factor 4-alpha (Homo sapiens), sequence (P41235 whole entry, looked up, the tested form may be a part): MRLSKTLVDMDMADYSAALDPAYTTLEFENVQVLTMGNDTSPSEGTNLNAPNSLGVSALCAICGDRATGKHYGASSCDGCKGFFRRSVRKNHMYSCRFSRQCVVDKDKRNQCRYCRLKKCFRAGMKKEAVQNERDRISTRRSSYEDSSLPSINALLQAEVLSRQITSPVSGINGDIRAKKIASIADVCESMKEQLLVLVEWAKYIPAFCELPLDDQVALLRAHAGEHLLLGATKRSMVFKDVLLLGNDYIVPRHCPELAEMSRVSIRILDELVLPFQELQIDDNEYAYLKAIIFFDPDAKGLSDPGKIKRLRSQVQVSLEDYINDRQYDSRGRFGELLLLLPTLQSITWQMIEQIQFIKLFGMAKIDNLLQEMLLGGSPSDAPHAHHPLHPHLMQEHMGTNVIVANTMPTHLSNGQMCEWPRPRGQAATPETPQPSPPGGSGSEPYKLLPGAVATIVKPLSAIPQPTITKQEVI

In the case of `CC(C)(C)c1cc(CCC(=O)NCCCCCCNC(=O)CCc2cc(C(C)(C)C)c(O)c(C(C)(C)C)c2)cc(C(C)(C)C)c1O`, the compound was classed as inactive in assay [1], in assay [2], in assay [3], in assay [4], in [5] and in assay [6]. Also, the call in assay [7] was inactive.

Take `OC(O)C(F)(F)C(F)(F)F`: the result in assay [1], in assay [2], in [5], in assay [6] and in assay [7] was inactive.

For the compound `C=CCOC(=O)CC(C)C`, the call in [1], in assay [2], in [4], in [5] and in [7] was inactive.

As to `CN(C)C(C)(C)CO`, the compound was classed as inactive in assay [1], in assay [2], in [3], in assay [4], in assay [5] and in [7].

`CCOC(OCC)OCC`: the call in [1], in [2], in [4], in [5], in assay [8] and in assay [7] was inactive.

For `CCC/C=C/CO`, the result in assay [1], in assay [2], in [6] and in assay [7] was inactive.

Take `OCCC(O)CO` (centres undefined): the result in assay [1], in assay [2] and in assay [7] was inactive.

As for `CCc1ccc(C)nc1`, the call in [1], in assay [2], in [3], in [5], in assay [8] and in assay [7] was inactive.

Take `O=C(Cl)c1ccc(Cl)cc1Cl`: the result in [1], in [2], in [3], in assay [5], in assay [8] and in assay [6] was inactive. Moreover, the compound was classed as inactive in assay [7].

Turning to `NS(=O)(=O)C(F)(F)C(F)(F)C(F)(F)C(F)(F)C(F)(F)C(F)(F)F`, the compound was called inactive in assay [1], in assay [2], in assay [3], in [4], in assay [5] and in [8]. Also, the result in assay [7] was inactive.

Consider `Cc1ccc(O)cn1`, for which the result in assay [1], in assay [2], in [9], in [8] and in assay [7] was inactive. For the same compound, in assay [3], the AC50 (as a rule, the concentration at which the activity in the assay is half-maximal) is 25.4 µM (active).

Turning to `Cc1cc(C)c(O)c(C(C)(C)C)c1`, the outcome in assay [1], in assay [3], in [5] and in [7] was inactive.

Consider `F[Si-2](F)(F)(F)(F)F`, for which the compound was classed as inactive in assay [1], in assay [2], in assay [4], in assay [9], in [5] and in assay [8]. Also, the compound was classed as inactive in assay [6] and in assay [7].

Take `CC(=O)c1ccccc1N`: the compound was classed as inactive in assay [1], in assay [9], in assay [5] and in [7].

Turning to `CC(C)(C)C(=O)C1C(=O)c2ccccc2C1=O`, the call in assay [2], in [3], in assay [4], in assay [9], in [5] and in assay [8] was inactive. Besides, the call in [6] and in assay [7] was inactive.

Regarding `CO[Si](CCCOCC1CO1)(OC)OC` (centres undefined), the call in assay [1], in [4], in [8], in [6] and in assay [7] was inactive.

Regarding `CCN(CCO)S(=O)(=O)C(F)(F)C(F)(F)C(F)(F)C(F)(F)C(F)(F)C(F)(F)C(F)(F)C(F)(F)F`, the outcome in [2], in assay [3], in assay [4], in assay [5], in assay [8] and in assay [6] was inactive. For the same compound, the compound was classed as inactive in assay [7].

As to `CC1=CC2C3C=CC(C3)C2C1C` (centres undefined), the call in assay [2], in assay [3], in assay [5], in assay [6] and in assay [7] was inactive.

As for `CC(C)OC=O`, the compound was classed as inactive in assay [1], in assay [5] and in assay [7].

Consider `O=C1OC(=O)c2ccc3c4c(ccc1c24)C(=O)OC3=O`, for which the result in assay [2], in [3], in assay [9], in assay [5], in [8] and in [7] was inactive.

In the case of `O=C(F)C1(F)C(F)(F)C(F)(F)C(F)(F)C(F)(F)C1(F)F`, the call in assay [2], in assay [3], in [4], in assay [8] and in assay [7] was inactive.

Regarding `CC1=CCC(=O)O1`, the outcome in assay [2], in assay [3], in assay [4], in assay [5], in assay [6] and in assay [7] was inactive.

With `O=C(O)C(F)(F)OC(F)(F)C(F)(F)OC(F)(F)C(F)(F)OC(F)(F)F`, the compound was called inactive in assay [2], in [3], in assay [5], in assay [8] and in [7].

Take `O=S(=O)(Cl)C(F)(F)C(F)(F)C(F)(F)C(F)(F)C(F)(F)C(F)(F)C(F)(F)C(F)(F)F`: the call in assay [2], in assay [3], in assay [5], in assay [8] and in assay [7] was inactive.

As for `CC(=O)CCC(C)C`, the call in [1], in assay [4] and in assay [7] was inactive.

Regarding `CCOCOCC`, the compound was classed as inactive in assay [2], in [3], in [4], in assay [8], in [6] and in [7].

Regarding `CCN(CC)c1ccc(N=Nc2ccccc2)cc1`, the result in assay [2], in [3], in [4], in [8] and in assay [7] was inactive.

Regarding `C[C@]12CC[C@H]3C(=CCc4cc(O)ccc43)[C@@H]1CCC2=O`, the result in assay [2], in assay [3], in assay [4], in assay [9], in [5] and in assay [8] was inactive. The result in assay [7] was inactive.
